Source: PubChem BioAssay (The Scripps Research Institute Molecular Screening Center)
A selection: hits, their analogues and other compounds. The true share with any hit is near 3.5%.
GPR151 ag: activators of human GPR151, primary screen, cell-based, PathHunter beta-arrestin, luminescence; AID 1508602, 2020; activation, % at 11.2 µM; PathHunter beta-arrestin GPR151 cells; 650,000 compounds, 1% hits; G-protein coupled receptor 151 (Homo sapiens), Q8TDV0; in the data active = activation above about 4.9%;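 note: 0% = median of compound wells and 100% = cells with positive control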
MITF primary: MITF inhibitors, primary screen, biochemical, AlphaScreen, human; AlphaScreen MITF homodimerization, bead proximity signal; AID 1259374, 2018; 650,000 compounds, 0.91% hits; inhibition, % at 2.6 µM; in the data active = inhibition above about 50%;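 note: 0% = vehicle wells with protein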
TEAD-YAP inh: TEAD-YAP interaction inhibition, primary screen, TEAD-YAP interaction inhibitor project, luminescence, HEK-TIYL cells; 640,000 compounds, 1.4% hits; inhibition, % at 9.12 µM; TEAD-Gal4/YAP UAS-luciferase luminescence; in the data active = inhibition above about 32%;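 note: 0% = median of test compound wells and 100% = reference inhibitor wells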
FBW7 act: FBW7 E3 ligase activators, primary screen, biochemical, AlphaScreen, human; 650,000 compounds, 0.13% hits; normalized activity (activation), % at 26.1 µM; F-box/WD repeat-containing protein 7 (Homo sapiens), Q969H0; AlphaScreen FBW7–phospho-cyclin E peptide binding, activator screen; in the data active = normalized activity above about 1.9%;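 note: purified mutant Fbw7 with reduced substrate affinity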
* = called active by the depositor.

SMILES	GPR151 ag	MITF primary	TEAD-YAP inh	FBW7 act
Cc1ccc(C2OC3(C(=O)c4ccccc4C3=O)C3C(=O)N(c4cccc(C)c4C)C(=O)C23)cc1 (configuration not stated)	-1	-11	-3	0
CCN(CC)CCCN1C(=O)C(O)=C(C(=O)c2sc(C)nc2C)C1c1ccc(F)cc1 (configuration not stated)	-2	11	-5	1
Cc1ccnc(-c2ncn(-c3ccc(Nc4nccc(-c5cc(F)cc(N6CCOCC6)c5)n4)cc3)n2)c1	1	-8	28	0
COc1ccc2nc(-c3ccc(N)cc3)[nH]c2c1	-7	1	54*	0
Oc1cccc2ccc(/C=C/c3ccc4c(c3)OCCO4)nc12	-10	-2	92*	0
CNC(=O)c1ncccc1Nc1cc(Nc2ccc(C(=O)N(C)C)cn2)ncc1C(F)(F)F	0	-2	72*	0
Cc1ncn(-c2ccc(Nc3ncc4cccc(-c5cncnc5)c4n3)cc2)n1	-2	6	-23	0
CN1C(=O)N(C)c2cccc3cccc1c23	-1	1	-17	0
CC(C)(C)c1ncn(-c2ccc(Nc3nccc(-c4cn[nH]c4)n3)cc2)n1	0	2	63*	0
O=C(Nc1ccc2c(c1)CN(C(=O)C1CCOC1)CC2)c1ccccc1Cl (configuration not stated)	0	8	51*	0
CCn1cc(C(=O)N2CCN(Cc3nc(-c4ccc(F)cc4)cs3)CC2)c(=O)c2ccc(C)nc21	-1	10	61*	0
COc1ccc2cc(S(=O)(=O)NCc3ccccc3)ccc2c1	0	7	0	0
CCCOCCOC(=O)C1=C(C)NC2=C(C(=O)CC(C)(C)C2)C1c1cccc([N+](=O)[O-])c1 (configuration not stated)	1	-6	9	0
COc1ccc(NC(=O)c2ccc(Br)o2)cc1OC	1	-2	-22	1
COc1ccc(/C=C/c2nn3c(Cn4cnc5ccccc54)nnc3s2)cc1	3	7	39*	0
CCn1c(SCc2cccnc2)nnc1-c1cc2ccccc2cc1O	0	-2	44*	0
N[C@@H](Cc1ccc(F)cc1)c1nc2ccc(-c3cn[nH]c3)cc2c(=O)[nH]1	-3	-6	85*	-1
CCOc1ccccc1NC(=O)C(=O)N/N=C/c1cccc(Cl)c1Cl	0	3	8	0
CC1=CC(C)(C)N2C(=O)C(=O)c3cc(OC(=O)C4CCCO4)cc1c32 (configuration not stated)	0	12	57*	0
CCOc1ccc(/C=N/N2C(=O)C3C4C=CC(C4)C3C2=O)c(OCC)c1 (configuration not stated)	1	-9	2	0
CC(C)Oc1ccc(C(=O)NCCCCCC(=O)O)cc1	0	5	39*	1
COC(=O)C1CCN(C(=O)c2ccc(OC)c([N+](=O)[O-])c2)CC1	1	18	11	0
Cc1nc(C)n(-c2ccc(Nc3ncc4ccc(-c5cnn(C)c5)nc4n3)cc2)n1	0	2	72*	0
CC(C)N1C[C@H](NCc2ccccc2)C[C@H]1C(=O)NCCc1ccccc1F	0	-10	8	0
Nc1c(C(=O)Nc2ccccc2F)sc2nc3c(cc12)C(=O)CCC3	2	1	-4	0
SMILES	GPR151 ag	MITF primary	TEAD-YAP inh	FBW7 act
Cc1ccsc1C(=O)NNC(=O)c1cc(C)n(-c2ccc(F)cc2)c1C	-2	-14	65*	0
COc1ccc(C2C(C(=O)Nc3ccc(C)cc3Br)c3ccccc3C(=O)N2C)cc1 (configuration not stated)	-1	-8	-6	0
Cc1cc(N(C)C)nc(NCCNC(=O)C(c2ccccc2)c2ccccc2)n1	2	-16	15	0
CC(C)CCN1C(=O)CCc2cc(NC(=O)NCc3ccc(F)cc3)ccc21	1	0	3	0
O=C(Cn1nnc(-c2ccccc2NC(=O)c2ccc(F)cc2)n1)NCc1cccs1	0	9	2	2.5*
O=C(CCCn1c(SCc2nc3ccccc3[nH]2)nc2ccsc2c1=O)NCCc1ccccc1	-1	3	-6	0
COc1ccc(C2=NN(C(=O)c3ccccc3)C(c3cccc([N+](=O)[O-])c3)C2)cc1 (configuration not stated)	-1	1	-7	0
Cc1nc2c(c(C)nn2C(C)(C)C)c(C)c1CCC(=O)N1CCCCC1	0	13	35*	0
Fc1ccc(-c2cnc3ccc(NCCc4ccccn4)nn23)cc1	0	17	68*	0
CCOC(=O)CCCNS(=O)(=O)c1ccc(Cl)s1	-1	13	8	0
Nc1nc(Nc2ccc(Oc3ccccc3)cc2)cc(-c2ccccc2)n1	4	8	44*	0
CCN1C=C(C(=O)OC)C(c2cccc(OCc3ccccc3)c2)C(C(=O)OC)=C1	1	4	-2	2.0*
CC(=O)NC(c1ccc(C(C)C)cc1)c1cc(Cl)c2cccnc2c1O (configuration not stated)	-2	11	38*	0
Cn1c(Nc2nc(NCc3nc4ccccc4[nH]3)c3ncn(-c4ccccc4)c3n2)nc2ccccc21	0	10	19	0
COC(=O)C1CCN(Cc2ccc3c(c2)CN(C(=O)Cc2cccc(F)c2)CCO3)CC1	-1	18	6	2.1*
COc1cc(/C=C2\NC(=O)N(Cc3ccccc3F)C2=O)ccc1OC(C)C(=O)O (configuration not stated)	0	6	-2	0
Cc1cnc(CNC(=O)c2ccc3cncc(-c4ccccc4)c3n2)cn1	0	-4	63*	0
COCCNc1ccc2ncc(-c3cccc(C(N)=O)c3)n2n1	-1	-4	-3	0
Cc1onc(-c2ccccc2)c1C(=O)N1CCN(c2ccc([N+](=O)[O-])cc2Cl)CC1	-1	2	3	0
COc1cccc(/C=N/NC(=O)C(=O)Nc2cccc(C(F)(F)F)c2)c1O	1	6	59*	-3
COc1ccc(NC(=O)c2ccc(S(=O)(=O)N3CCc4ccccc43)cc2)c2ccccc12	2	-2	60*	0
CC(=O)Cn1nnc(-c2ccccc2)n1	-1	2	-10	0
O=C(c1ccncc1)N1CCN(CCc2ccccc2)CC1	-1	4	2	0
c1cc(Cn2cccn2)cc(Nc2nccc(-c3cncc(N4CCOCC4)c3)n2)c1	-2	21	79*	0
COc1ccc(CCNc2nc(-c3ccc(C(=O)N4CCN(C)CC4)cc3)nc3c2ncn3-c2ccccc2)cc1	-2	8	41*	0
O=[N+]([O-])c1cccc(S(=O)(=O)N2CCc3ccccc32)c1	0	3	32*	0
